Test results taken from article PMC7862700, “An all-to-all approach to the identification of sequence-specific readers for epigenetic DNA modifications on cytosine”.

Assays:
Assay in all cases: DAPPL (digital affinity profiling via proximity ligation, sequencing); 10 mM Tris-HCl pH 7.5, 50 mM NaCl, 1 mM DTT, 4% glycerol, room temperature, 30 min; GST-TFs on glutathione beads, 16-mer random dsDNA library, 0.1% formaldehyde crosslink after washing; high values mean tight binding
FEV = target: T1, FEV (Homo sapiens, UniProt Q99581 1-238); conditions: protein: recombinant; tags: N-terminal GST; dsDNA, one strand shown
T1 sequence: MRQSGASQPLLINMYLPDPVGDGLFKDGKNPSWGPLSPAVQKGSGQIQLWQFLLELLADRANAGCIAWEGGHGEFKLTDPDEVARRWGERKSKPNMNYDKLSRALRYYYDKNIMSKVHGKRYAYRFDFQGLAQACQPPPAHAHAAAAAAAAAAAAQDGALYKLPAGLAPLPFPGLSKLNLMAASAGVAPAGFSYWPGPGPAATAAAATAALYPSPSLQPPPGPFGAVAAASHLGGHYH
Outline: (§1)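 Sequencing on an Illumina NextSeq500 followed washing, crosslinking with 0.1% formaldehyde, proximity ligation (BsaI/T4 ligase, 1 h, 37 °C) and PCR amplification of pools that had been incubated for 30 min at room temperature with 200 nmole of a random double-stranded 16-mer DNA library in Tris/NaCl/DTT/glycerol buffer. Each pool held DNA-barcoded human transcription factors, expressed in yeast as GST fusions and captured on glutathione beads, plus a tag-only sample. Binding signal is a hexamer's read frequency for a factor divided by its frequency in the tag-only sample.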

ETV5 = ETV5 (Homo sapiens, UniProt P41161 1-510); conditions: protein: recombinant; tags: N-terminal GST; dsDNA, one strand shown
Chain of ETV5 (P41161 whole entry): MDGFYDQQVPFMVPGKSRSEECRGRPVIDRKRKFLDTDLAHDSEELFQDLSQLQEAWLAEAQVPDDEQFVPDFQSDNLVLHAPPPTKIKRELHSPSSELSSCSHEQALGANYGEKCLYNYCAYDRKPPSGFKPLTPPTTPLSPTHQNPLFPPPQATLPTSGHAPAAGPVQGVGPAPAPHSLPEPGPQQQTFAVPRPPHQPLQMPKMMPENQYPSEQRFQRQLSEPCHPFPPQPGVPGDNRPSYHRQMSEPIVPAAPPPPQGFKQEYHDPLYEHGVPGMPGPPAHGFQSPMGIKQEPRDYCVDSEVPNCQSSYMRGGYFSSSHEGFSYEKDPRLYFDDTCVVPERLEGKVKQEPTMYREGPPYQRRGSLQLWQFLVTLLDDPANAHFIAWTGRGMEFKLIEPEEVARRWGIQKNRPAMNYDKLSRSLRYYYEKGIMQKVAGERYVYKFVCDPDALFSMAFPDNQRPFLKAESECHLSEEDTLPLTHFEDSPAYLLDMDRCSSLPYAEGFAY
Outline: as §1

HSF1 = HSF1 (Homo sapiens, UniProt Q00613 1-529); conditions: protein: recombinant; tags: N-terminal GST; chain copies: 3; dsDNA, one strand shown
Chain of HSF1 (Q00613 whole entry): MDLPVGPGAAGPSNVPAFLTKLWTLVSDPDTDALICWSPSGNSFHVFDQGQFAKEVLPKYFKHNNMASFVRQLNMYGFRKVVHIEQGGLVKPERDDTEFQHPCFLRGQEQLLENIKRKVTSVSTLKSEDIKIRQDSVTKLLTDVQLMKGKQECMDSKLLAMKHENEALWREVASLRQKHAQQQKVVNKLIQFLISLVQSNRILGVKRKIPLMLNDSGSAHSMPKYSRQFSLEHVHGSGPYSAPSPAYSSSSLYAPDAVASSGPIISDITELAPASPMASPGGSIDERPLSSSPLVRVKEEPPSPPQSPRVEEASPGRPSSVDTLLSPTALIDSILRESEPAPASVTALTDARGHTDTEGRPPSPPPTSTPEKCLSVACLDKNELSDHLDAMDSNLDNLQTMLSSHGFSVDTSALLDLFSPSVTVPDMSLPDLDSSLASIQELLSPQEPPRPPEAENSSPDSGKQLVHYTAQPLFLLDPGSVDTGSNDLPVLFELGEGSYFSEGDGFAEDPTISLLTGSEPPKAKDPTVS
Outline: as §1

ELF4 = ELF4 (Homo sapiens, UniProt Q99607 1-663); conditions: protein: recombinant; tags: N-terminal GST; dsDNA, one strand shown
Chain of ELF4 (Q99607 whole entry): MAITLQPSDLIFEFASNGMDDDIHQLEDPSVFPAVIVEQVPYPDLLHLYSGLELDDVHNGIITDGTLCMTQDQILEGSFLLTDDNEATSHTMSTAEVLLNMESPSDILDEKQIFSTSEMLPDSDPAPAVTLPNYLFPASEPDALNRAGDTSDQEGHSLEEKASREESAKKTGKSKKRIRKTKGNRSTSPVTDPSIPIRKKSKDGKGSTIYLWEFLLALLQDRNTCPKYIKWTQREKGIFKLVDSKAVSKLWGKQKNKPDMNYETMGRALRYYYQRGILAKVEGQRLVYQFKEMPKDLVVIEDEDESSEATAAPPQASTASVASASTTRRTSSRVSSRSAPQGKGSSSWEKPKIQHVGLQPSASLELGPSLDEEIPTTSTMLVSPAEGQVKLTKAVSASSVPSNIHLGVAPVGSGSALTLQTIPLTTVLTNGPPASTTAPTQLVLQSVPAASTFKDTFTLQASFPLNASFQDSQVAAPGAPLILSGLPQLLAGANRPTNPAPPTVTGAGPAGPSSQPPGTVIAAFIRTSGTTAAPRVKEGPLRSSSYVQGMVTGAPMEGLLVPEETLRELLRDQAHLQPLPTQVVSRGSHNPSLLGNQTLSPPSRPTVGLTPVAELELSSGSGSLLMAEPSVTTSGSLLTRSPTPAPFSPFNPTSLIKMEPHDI
Outline: as §1

ELK4 = target: T2, ELK4 (Homo sapiens, UniProt P28324-2 1-405); conditions: protein: recombinant; tags: N-terminal GST; dsDNA, one strand shown
T2 sequence: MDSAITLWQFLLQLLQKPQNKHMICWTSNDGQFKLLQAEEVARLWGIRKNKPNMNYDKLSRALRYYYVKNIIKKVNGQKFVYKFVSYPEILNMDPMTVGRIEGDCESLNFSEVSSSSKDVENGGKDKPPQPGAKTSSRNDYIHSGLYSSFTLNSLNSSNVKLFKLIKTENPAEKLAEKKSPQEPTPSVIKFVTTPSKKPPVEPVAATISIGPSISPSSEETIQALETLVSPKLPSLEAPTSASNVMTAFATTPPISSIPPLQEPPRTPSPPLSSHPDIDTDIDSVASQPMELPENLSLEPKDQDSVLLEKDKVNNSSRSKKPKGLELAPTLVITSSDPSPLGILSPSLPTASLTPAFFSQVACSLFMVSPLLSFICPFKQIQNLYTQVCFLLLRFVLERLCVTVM
Outline: as §1

ETV2 = target: T3, ETV2 (Homo sapiens, UniProt O00321 1-342); conditions: protein: recombinant; tags: N-terminal GST; dsDNA, one strand shown
T3 sequence: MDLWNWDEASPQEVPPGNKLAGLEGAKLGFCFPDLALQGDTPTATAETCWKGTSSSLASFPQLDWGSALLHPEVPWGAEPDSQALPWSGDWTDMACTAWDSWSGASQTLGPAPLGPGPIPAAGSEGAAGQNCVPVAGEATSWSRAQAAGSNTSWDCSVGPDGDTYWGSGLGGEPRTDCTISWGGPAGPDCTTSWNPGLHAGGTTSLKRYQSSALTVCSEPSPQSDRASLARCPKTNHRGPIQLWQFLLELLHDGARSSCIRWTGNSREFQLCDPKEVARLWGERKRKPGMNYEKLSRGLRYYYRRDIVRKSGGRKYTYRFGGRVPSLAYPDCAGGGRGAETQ
Outline: as §1

CRX = CRX (Homo sapiens, UniProt O43186 1-299); conditions: protein: recombinant; tags: N-terminal GST; dsDNA, one strand shown
Chain of CRX (O43186 whole entry): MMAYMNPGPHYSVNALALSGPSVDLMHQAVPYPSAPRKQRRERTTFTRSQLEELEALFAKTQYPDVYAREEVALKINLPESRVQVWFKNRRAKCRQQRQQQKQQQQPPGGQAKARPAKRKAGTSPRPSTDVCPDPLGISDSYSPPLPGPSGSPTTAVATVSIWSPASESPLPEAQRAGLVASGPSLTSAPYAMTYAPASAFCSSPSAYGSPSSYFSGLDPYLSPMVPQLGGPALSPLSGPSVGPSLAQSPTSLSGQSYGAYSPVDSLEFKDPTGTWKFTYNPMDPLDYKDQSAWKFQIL
Outline: as §1

ERF = target: T4, ERF (Homo sapiens, UniProt P50548 1-548); conditions: protein: recombinant; tags: N-terminal GST; dsDNA, one strand shown
T4 sequence: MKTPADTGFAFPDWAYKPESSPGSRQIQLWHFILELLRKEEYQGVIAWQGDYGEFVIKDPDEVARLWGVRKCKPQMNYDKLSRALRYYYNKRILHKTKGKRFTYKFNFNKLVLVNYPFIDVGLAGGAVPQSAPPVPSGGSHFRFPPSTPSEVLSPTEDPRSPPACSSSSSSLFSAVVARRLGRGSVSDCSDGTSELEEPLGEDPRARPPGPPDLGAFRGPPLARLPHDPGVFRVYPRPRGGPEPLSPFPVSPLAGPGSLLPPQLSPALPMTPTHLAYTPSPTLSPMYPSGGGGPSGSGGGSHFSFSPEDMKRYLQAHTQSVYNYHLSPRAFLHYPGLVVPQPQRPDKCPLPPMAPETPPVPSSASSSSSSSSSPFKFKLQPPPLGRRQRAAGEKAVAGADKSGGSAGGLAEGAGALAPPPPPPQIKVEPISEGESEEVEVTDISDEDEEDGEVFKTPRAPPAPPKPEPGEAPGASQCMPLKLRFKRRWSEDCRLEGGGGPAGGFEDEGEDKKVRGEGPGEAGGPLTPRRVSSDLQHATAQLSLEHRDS
Outline: as §1

ETV3L = target: T5, ETV3L (Homo sapiens, UniProt Q6ZN32 1-361); conditions: protein: recombinant; tags: N-terminal GST; dsDNA, one strand shown
T5 sequence: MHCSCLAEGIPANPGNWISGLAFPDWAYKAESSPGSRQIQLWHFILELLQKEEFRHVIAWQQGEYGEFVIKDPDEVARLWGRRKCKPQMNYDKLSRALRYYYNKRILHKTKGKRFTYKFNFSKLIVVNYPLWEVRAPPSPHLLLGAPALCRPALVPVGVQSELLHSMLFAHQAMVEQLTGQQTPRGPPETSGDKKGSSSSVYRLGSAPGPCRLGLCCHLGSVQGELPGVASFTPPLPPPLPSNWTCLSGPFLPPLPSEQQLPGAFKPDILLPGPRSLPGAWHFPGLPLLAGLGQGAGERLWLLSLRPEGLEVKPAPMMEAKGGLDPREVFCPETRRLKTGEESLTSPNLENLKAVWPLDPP
Outline: as §1

ETS2 = target: T6, ETS2 (Homo sapiens, UniProt P15036 1-469); conditions: protein: recombinant; tags: N-terminal GST; dsDNA, one strand shown
T6 sequence: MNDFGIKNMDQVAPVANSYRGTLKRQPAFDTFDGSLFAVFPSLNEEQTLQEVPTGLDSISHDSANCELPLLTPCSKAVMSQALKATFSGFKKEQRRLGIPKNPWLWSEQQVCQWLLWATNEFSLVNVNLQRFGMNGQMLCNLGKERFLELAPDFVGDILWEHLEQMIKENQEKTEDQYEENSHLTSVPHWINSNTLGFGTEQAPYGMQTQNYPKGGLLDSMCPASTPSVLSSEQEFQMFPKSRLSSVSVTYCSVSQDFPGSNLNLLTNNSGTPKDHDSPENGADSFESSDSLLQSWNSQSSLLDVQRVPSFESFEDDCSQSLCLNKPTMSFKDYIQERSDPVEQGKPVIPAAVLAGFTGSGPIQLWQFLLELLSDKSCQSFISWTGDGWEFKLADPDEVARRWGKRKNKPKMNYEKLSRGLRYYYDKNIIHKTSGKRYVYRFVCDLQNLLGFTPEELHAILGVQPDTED
Outline: as §1

SPDEF = target: T7, SPDEF (Homo sapiens, UniProt O95238 1-335); conditions: protein: recombinant; tags: N-terminal GST; dsDNA, one strand shown
T7 sequence: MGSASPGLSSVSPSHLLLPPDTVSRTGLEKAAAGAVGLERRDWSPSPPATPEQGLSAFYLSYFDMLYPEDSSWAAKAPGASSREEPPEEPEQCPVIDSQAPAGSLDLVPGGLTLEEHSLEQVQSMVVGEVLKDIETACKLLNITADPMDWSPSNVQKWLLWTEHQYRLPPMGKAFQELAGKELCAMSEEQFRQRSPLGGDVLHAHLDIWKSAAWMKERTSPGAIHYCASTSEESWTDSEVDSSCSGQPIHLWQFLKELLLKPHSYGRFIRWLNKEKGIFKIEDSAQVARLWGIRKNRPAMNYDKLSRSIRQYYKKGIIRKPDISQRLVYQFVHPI
Outline: as §1

ELF5 = target: T8, ELF5 (Homo sapiens, UniProt Q9UKW6-2 1-255); conditions: protein: recombinant; tags: N-terminal GST; dsDNA, one strand shown
T8 sequence: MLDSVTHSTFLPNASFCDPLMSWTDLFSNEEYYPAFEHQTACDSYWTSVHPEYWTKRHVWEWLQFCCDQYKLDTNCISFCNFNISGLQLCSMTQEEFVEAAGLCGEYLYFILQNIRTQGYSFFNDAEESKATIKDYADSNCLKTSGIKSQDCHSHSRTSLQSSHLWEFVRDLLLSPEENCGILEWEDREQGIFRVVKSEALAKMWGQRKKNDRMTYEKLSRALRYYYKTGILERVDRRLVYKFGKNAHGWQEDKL
Outline: as §1

ETV3 = target: T9, ETV3 (Homo sapiens, UniProt P41162-2 1-143); conditions: protein: recombinant; tags: N-terminal GST; dsDNA, one strand shown
T9 sequence: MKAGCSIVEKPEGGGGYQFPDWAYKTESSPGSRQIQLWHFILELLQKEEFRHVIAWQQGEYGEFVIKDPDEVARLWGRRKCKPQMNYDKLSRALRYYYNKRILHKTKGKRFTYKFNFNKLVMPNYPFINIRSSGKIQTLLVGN
Outline: as §1

ETV6 = ETV6 (Homo sapiens, UniProt P41212 1-452); conditions: protein: recombinant; tags: N-terminal GST; dsDNA, one strand shown
Chain of ETV6 (P41212 whole entry): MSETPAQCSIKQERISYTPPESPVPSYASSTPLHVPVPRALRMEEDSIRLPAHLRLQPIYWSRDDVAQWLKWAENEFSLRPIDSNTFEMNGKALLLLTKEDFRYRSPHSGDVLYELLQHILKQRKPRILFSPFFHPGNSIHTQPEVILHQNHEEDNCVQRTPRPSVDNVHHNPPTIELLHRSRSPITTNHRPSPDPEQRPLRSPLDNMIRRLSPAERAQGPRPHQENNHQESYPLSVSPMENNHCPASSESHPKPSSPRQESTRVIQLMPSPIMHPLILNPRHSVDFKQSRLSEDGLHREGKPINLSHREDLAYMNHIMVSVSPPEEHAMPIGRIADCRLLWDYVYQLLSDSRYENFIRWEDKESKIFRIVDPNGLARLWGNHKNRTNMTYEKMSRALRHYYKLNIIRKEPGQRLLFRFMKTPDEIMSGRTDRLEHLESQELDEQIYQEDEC
Outline: as §1

**Q.** With GTTATC as the sequence, how does the binding signal (FEV) read?
**A.** 1.05 fold enrichment (6-mer frequency, TF over GST control)

**Q.** And the binding signal (ETV5)?
**A.** 1.12 fold enrichment (6-mer frequency, TF over GST control)

**Q.** What about the binding signal (HSF1) of the same sequence?
**A.** 1.03 fold enrichment (6-mer frequency, TF over GST control)

**Q.** What about the binding signal (ELF4) of the same sequence?
**A.** 1.04 fold enrichment (6-mer frequency, TF over GST control)

**Q.** What about the binding signal (ELK4) of the same sequence?
**A.** 1.22 fold enrichment (6-mer frequency, TF over GST control)

**Q.** And the binding signal (ETV2)?
**A.** 1.21 fold enrichment (6-mer frequency, TF over GST control)

**Q.** What about the binding signal (CRX) of the same sequence?
**A.** 1.24 fold enrichment (6-mer frequency, TF over GST control)

**Q.** And the binding signal (ERF)?
**A.** 1.06 fold enrichment (6-mer frequency, TF over GST control)

**Q.** What about the binding signal (ETV3L) of the same sequence?
**A.** 1.07 fold enrichment (6-mer frequency, TF over GST control)

**Q.** And the binding signal (ETS2)?
**A.** 1.14 fold enrichment (6-mer frequency, TF over GST control)

**Q.** What about the binding signal (SPDEF) of the same sequence?
**A.** 1.11 fold enrichment (6-mer frequency, TF over GST control)

**Q.** And the binding signal (ELF5)?
**A.** 1.14 fold enrichment (6-mer frequency, TF over GST control)

**Q.** And the binding signal (ETV3)?
**A.** 1.07 fold enrichment (6-mer frequency, TF over GST control)

**Q.** What about the binding signal (ETV6) of the same sequence?
**A.** 1.1 fold enrichment (6-mer frequency, TF over GST control)
